Assay results: the antibiotic and cytotoxicity screens of Wong et al. (2023)
Out of some 39,000 compounds screened, about 1,500 (3.8%) were called active. The sample holds actives, similar compounds and a random draw of the others, so the mix is not that of the screen.

These compounds were tested on HSkMC (human skeletal muscle cells) (assay: cytotoxicity call (relative viability < 0.9)). Details: 10 µM.

SMILES	cytotoxicity call
CS(=O)(=O)N1CCN(Cc2cc3nc(-c4cccc5n[nH]cc45)nc(N4CCOCC4)c3s2)CC1	active
C[C@H](CO)N1C[C@H](C)[C@H](CN(C)S(=O)(=O)c2ccc(F)cc2)Oc2ccc(NC(=O)Nc3ccc(C(F)(F)F)cc3)cc2C1=O	active
COc1cccc(S(=O)(=O)N(C)C[C@@H]2Oc3ncc(C#CCN(C)C)cc3C(=O)N([C@@H](C)CO)C[C@@H]2C)c1	inactive
C/C=C/c1cccc(-c2nc(C(=O)NCc3ccccc3)cc3c2[C@H](CCO)N([S@@](=O)C(C)(C)C)C3)c1	inactive
COc1ccc(NC(=O)N(C)C[C@H]2Oc3ccc(NS(=O)(=O)c4c(C)noc4C)cc3C(=O)N([C@@H](C)CO)C[C@H]2C)cc1	inactive
C=CCC[C@@H](Cc1ccc(F)cc1)C(=O)O[C@H](CNC(=O)[C@H](CC=C)CC(=O)N(CCO)Cc1ccccc1)c1ccccc1	inactive
C[C@H]1CN([C@@H](C)CO)C(=O)Cc2cc(NS(=O)(=O)c3ccc(F)cc3)ccc2O[C@@H]1CN(C)Cc1ccc(-c2ccccc2)cc1	active
C[C@H]1CCCCO[C@H](CN(C)Cc2ccc(C(F)(F)F)cc2)[C@@H](C)CN([C@@H](C)CO)C(=O)c2cc(NC(=O)Cc3ccccc3)ccc2O1	inactive
Cn1c(N)c(C(=O)c2ccco2)c(=O)n(C)c1=O	inactive
Cc1cc(C)c(C)c(C(=O)O)c1C	inactive
Cc1ccc(S(=O)(=O)N(C)C[C@H]2Oc3ccc(NC(=O)Nc4ccc(C(F)(F)F)cc4)cc3C(=O)N([C@H](C)CO)C[C@H]2C)cc1	active
C[C@@H]1CN([C@@H](C)CO)C(=O)c2cc(NC(=O)Nc3ccccc3)ccc2O[C@@H]1CN(C)Cc1ccc(C(F)(F)F)cc1	inactive
C[C@@H]1CN([C@@H](C)CO)C(=O)c2ccccc2-c2ccccc2CO[C@@H]1CN(C)Cc1ccccc1C(F)(F)F	inactive
Cc1noc(C)c1NC(=O)Nc1ccc2c(c1)C(=O)N([C@@H](C)CO)C[C@H](C)[C@H](CN(C)C(=O)Nc1ccc(C(F)(F)F)cc1)OCCCC[C@H](C)O2	inactive
C[C@@H]1CN([C@@H](C)CO)C(=O)c2cc(NC(=O)C3CC3)ccc2O[C@H]1CN(C)S(=O)(=O)c1ccc(F)cc1	inactive
C[C@H](CO)N1C[C@H](C)[C@@H](CN(C)Cc2ccc(Cl)c(Cl)c2)Oc2ccc(NC(=O)Nc3ccc(F)cc3)cc2CC1=O	active
COc1ccc(S(=O)(=O)N(C)C[C@H]2Oc3ccc(NS(=O)(=O)c4cccs4)cc3CC(=O)N([C@H](C)CO)C[C@@H]2C)cc1	inactive
Cc1ccc(S(=O)(=O)Nc2ccc3c(c2)C(=O)N([C@@H](C)CO)C[C@@H](C)[C@H](CN(C)Cc2ccccc2)OCCCC[C@@H](C)O3)cc1	inactive

SMILES	cytotoxicity call
C[C@@H]1CCCCO[C@H](CN(C)C(=O)c2ccncc2)[C@H](C)CN([C@H](C)CO)C(=O)c2cc(NC(=O)C3CCCCC3)ccc2O1	inactive
OCc1cccc(CO)n1	inactive
C[C@H](CO)N1C[C@H](C)[C@H](CN(C)Cc2ccc(C(=O)O)cc2)Oc2ccc(NS(=O)(=O)c3cn(C)cn3)cc2C1=O	inactive
CO[C@@H]1CN(C)C(=O)c2ccc(NC(=O)Nc3cccc(F)c3)cc2OC[C@@H](C)N(C(=O)Nc2c(C)noc2C)C[C@@H]1C	inactive
COc1ccc(NC(=O)Nc2ccc3c(c2)C(=O)N([C@@H](C)CO)C[C@@H](C)[C@@H](CN(C)Cc2ccc(C(F)(F)F)cc2)O3)cc1	inactive
C[C@H]1CN([C@@H](C)CO)C(=O)c2cc(NC(=O)Nc3ccc(C(F)(F)F)cc3)ccc2O[C@H]1CN(C)Cc1ccc(-c2ccccc2)cc1	active
COc1ccc([C@H]2CC=CC[C@H](C)Oc3ccccc3C(=O)N(C)[C@H](Cc3ccccc3)C(=O)N2)c(OC)c1	inactive
C[C@H](CO)N1C[C@H](C)[C@@H](CN(C)Cc2ccncc2)Oc2ccc(NC(=O)Nc3ccc(C(F)(F)F)cc3)cc2CC1=O	active
Cc1noc(C)c1S(=O)(=O)Nc1ccc2c(c1)CC(=O)N([C@@H](C)CO)C[C@@H](C)[C@H](CN(C)C(=O)Nc1ccc3c(c1)OCO3)O2	inactive
COc1ccc(C#Cc2ccc3c(c2)[C@]2(C(=O)N3)[C@H](C(N)=O)[C@H]3C(=O)O[C@H](c4ccccc4)[C@H](c4ccccc4)N3[C@@H]2c2ccccc2OCCO)cc1	active
C[C@@H]1CN([C@H](C)CO)C(=O)c2cccc(NC(=O)Nc3ccc(C(F)(F)F)cc3)c2O[C@@H]1CN(C)Cc1ccccc1	inactive
COc1ccc(NC(=O)Nc2ccc3c(c2)C(=O)N([C@@H](C)CO)C[C@H](C)[C@H](CN(C)Cc2ccc(Cl)c(Cl)c2)OCCCC[C@@H](C)O3)cc1	inactive
Cn1cc(-c2[nH]c3cc(NC(=O)[C@H](N)C4CCCCC4)cc4c3c2C=NNC4=O)cn1	active
O=C(O)[C@H](O)c1ccc(F)cc1	inactive
C[C@@H]1CN([C@@H](C)CO)C(=O)c2cc(NC(=O)Nc3ccc4c(c3)OCO4)ccc2O[C@H]1CN(C)Cc1ccc(C(F)(F)F)cc1	active
C[C@@H]1CN([C@H](C)CO)C(=O)Cc2cc(NS(C)(=O)=O)ccc2O[C@@H]1CN(C)S(=O)(=O)c1ccc(F)cc1	inactive
C[C@@H]1CN([C@@H](C)CO)C(=O)c2cc(NS(=O)(=O)c3ccc(F)cc3)ccc2O[C@@H](C)CCCCO[C@H]1CN(C)Cc1ccc(C(=O)O)cc1	inactive
